Screening results: PubChem BioAssay, National Center for Advancing Translational Sciences (NCATS)
Cruzain Triton: inhibitors of Trypanosoma cruzi cruzain with detergent | purified cruzain, Z-FR-AMC fluorescence, 0.01% Triton | Potency, µM, without a hit: max response, negative = inhibition, actives largely listed as inhibitors | actives 0.43% (n = 200,000);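 also: plate controls were neutral wells for no effect and buffer without enzyme for full effect; nearly all actives have a fitted effect of over 40% in size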
Target sequence (P25779 123-467 limits assumed): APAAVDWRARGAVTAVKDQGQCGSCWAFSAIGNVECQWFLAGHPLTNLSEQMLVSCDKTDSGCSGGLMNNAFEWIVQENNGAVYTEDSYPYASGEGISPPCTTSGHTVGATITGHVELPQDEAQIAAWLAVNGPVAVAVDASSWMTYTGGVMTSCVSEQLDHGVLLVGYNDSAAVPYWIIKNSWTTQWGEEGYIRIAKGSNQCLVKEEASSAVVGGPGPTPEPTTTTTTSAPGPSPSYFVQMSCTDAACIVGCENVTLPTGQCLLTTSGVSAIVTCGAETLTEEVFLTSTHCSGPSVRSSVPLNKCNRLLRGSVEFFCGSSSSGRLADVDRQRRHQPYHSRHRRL
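Enzyme 1.5 nM, Z-FR-AMC 2 uM, NaOAc 100 mM pH 5.5, DTT 5 mM, Triton X-100 0.01%; 15 min RT compound preincubation; kinetic ex360/em450, 60 s delta.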
Cruzain inh noDet: blocks cruzain activity in detergent-free assay. purified cruzain, Z-FR-AMC fluorescence, no detergent. Potency, µM, inactives show max response, negative = inhibition, actives largely listed as inhibitors. actives 2.3% (n = 200,000). AID 1476;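 also: plate controls were enzyme without inhibitor for no effect and buffer without enzyme for full effect; nearly all actives have a fitted effect of over 40% in size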
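Purified cruzain at 1.5 nM, pre-incubated 15 min with compound at room temperature in 100 mM sodium acetate pH 5.5, 5 mM DTT, 0.00005% Triton X-100. Reaction started with 2 uM Z-FR-AMC; AMC fluorescence increase over 60 s gives rate.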
Starred values were filed as active, the others as inactive; ? = inconclusive. Hits are enriched below; roughly 2.5% of the tested compounds scored in any of these assays. Calls follow the shape of the dose curve; as a rule, active = well fitted curve in the direction sought with a large enough effect; inconclusive = small, poorly fitted or top-dose-only effect, or another doubt; inactive = no such curve, though single readings can be large; an effect the other way counts as inactive or inconclusive. Potency is read from the fitted curve at half-maximal effect.

SMILES	Cruzain Triton	Cruzain inh noDet
Cc1ccc(CSc2ccc3nnc(CCNS(=O)(=O)c4ccc(C)cc4)n3n2)cc1	-7.0%	?
COc1ccc(Br)c2c1-c1nc(NC(=O)c3ccc(F)cc3)sc1C2	-3.6%	-5.1%
COc1cccc(NC(=O)CSc2nccn2C2CCCC2)c1	-0.8%	-4.7%
CC(=O)c1cc(-c2ccc(F)cc2)n(CCC(=O)NC2CCCCC2)c1C	-3.6%	2.3%
CCn1c2ccccc2c2cc(NC(=O)COC(=O)c3cccc(S(=O)(=O)NC)c3)ccc21	-2.2%	-26.3%
COc1ccc(CNC(=O)/C(C#N)=C2\N=C(NC(=O)c3cccs3)c3ccccc32)cc1	-4.9%	25.1µM*
COc1ccccc1OCC(=O)Nc1oc(-c2ccccc2)c(-c2ccccc2)c1C#N	0.1%	?
CCCCOc1ccc(Cn2c(=O)oc3ccc(C)cc32)cc1	-2.9%	12.0%
COc1ccc(CCNC(=O)c2cc3c(s2)-c2c(C)cccc2OC3)c(OC)c1	-11.2%	?
O=C(Cc1cccs1)Nc1nc(-c2ccccc2)cs1	-9.6%	-0.4%
CCCCNc1nc(Oc2ccc(=O)n(C)n2)nc(N2CCOCC2)n1	-0.4%	6.8%
COc1cccc(CNC(=O)C(=O)Nc2c3c(nn2-c2ccccc2)CSC3)c1	0.0%	?
CC1=Nc2cc(C(=O)NCCc3ccc(Cl)cc3)ccc2Sc2c(C)ccc(C)c21	-1.3%	25.1µM*
O=C1CSC2(C(=O)N(Cc3ccccc3F)c3ccccc32)N1c1cccc(C(F)(F)F)c1 (configuration not stated)	-11.4%	-4.9%
O=C(O)c1[nH]c2c([N+](=O)[O-])cc([N+](=O)[O-])cc2c1C(=O)O	2.7%	-0.8%
CCOC(=O)c1c(-c2ccc(C)cc2)csc1NC(=O)c1cc(-c2ccc(OC)cc2)on1	-0.2%	-9.9%
O=C(CSc1nnc(-c2ccccc2)c(-c2ccccc2)n1)NCc1ccco1	-11.7%	?
COc1cccc(CSc2nc3n(n2)C(CC(C)C)C(C(=O)Nc2ccccc2OC)=C(C)N3)c1 (configuration not stated)	0.9%	-2.8%
Cc1cc(C(=O)COC(=O)C2=COCCO2)c(C)n1-c1ccc2c(c1)OCO2	-3.2%	-14.4%
COCCn1c(C)cc(C2=NNC(=Nc3ccc(OC)cc3)SC2)c1C	-1.4%	1.3%
Cc1ccc([C@@]2(C)CC/C(=N/N=C3\CC[C@](C)(c4ccc(C)c(C)c4)c4cc(C)c(C)cc43)c3cc(C)c(C)cc32)cc1C	-1.1%	0.3%
COc1ccc(OC)c(S(=O)(=O)NCCc2sc(-c3cccnc3)nc2C)c1	-3.8%	-8.5%
O=C(NCCCN1CCN(c2ccccc2)CC1)c1nnc(Cc2c(F)cccc2Cl)o1	-0.9%	-2.4%
Cc1nc(-c2cccc(S(=O)(=O)N3CCCCCC3)c2)cs1	-8.8%	-11.5%
O=C(Cc1ccc(-c2ccccc2)cc1)NCCS(=O)(=O)N1CCN(c2ccccc2F)CC1	0.6%	12.6µM*
SMILES	Cruzain Triton	Cruzain inh noDet
Cc1ccc(N=C2NC(=O)/C(=C/c3cn(C)c4ccccc34)S2)cc1C	-4.6%	12.6µM*
COc1ccccc1/C=N/NC(=O)C1=NNC(c2ccccc2)(c2ccccc2)C1	-9.6%	15.8µM*
Cc1c(C)n(Cc2ccccc2)c2ccc(C(=O)NCc3ccco3)cc12	-5.3%	?
COc1cc(/C=N/NC(=O)c2cccc([N+](=O)[O-])c2)ccc1OCc1ccccc1	-13.6%	29.4%
COc1ccc2nc(NC(=O)C3CCN(S(=O)(=O)c4cccs4)CC3)sc2c1	-1.2%	?
CC(C)(C)C1CCc2oc3ccc(NS(=O)(=O)c4cc(Cl)ccc4Cl)cc3c2C1 (configuration not stated)	-2.1%	3.98µM*
COc1ccc(N(Cc2cc3cccc(C)c3[nH]c2=O)C(=O)c2cccc(Cl)c2)cc1	-7.2%	?
CC1CCC(C(=O)NC(C(=O)OCC(=O)c2ccccc2)C(C)C)CC1 (configuration not stated)	15.8µM*	?
O=C(CCn1cnc2ccccc2c1=O)Nc1nc(-c2ccc(Br)cc2)cs1	6.3%	25.1µM*
CN(C)S(=O)(=O)c1cc(NC(=O)CSc2nn(-c3ccc(Cl)cc3)c(=S)s2)ccc1Cl	-3.6%	25.1µM*
Oc1ccc(Cc2cc(Cl)cc(Cl)c2O)cc1Cl	-6.2%	-7.9%
Cc1cc(C)cc(NC(=O)CCn2cnc3ccccc3c2=O)c1	-1.2%	-10.5%
COc1cccc(CNC(=O)c2c(C)nn(-c3cccc(C)c3)c2-n2cccc2)c1	-2.5%	17.3%
N#Cc1c(NCCCO)nc(-c2ccco2)c2c1CCCC2	15.8µM*	-6.5%
OCCNc1nc(Nc2ccccc2)nc2ccccc12	?	15.8µM*
Cc1ccccc1Nc1nc(CSc2nnnn2-c2ccccc2)cs1	1.0%	20µM*
O=Nc1ccc(NO)cc1	-5.0%	-7.9%
CCOC(=O)c1c(C)sc(-c2c(-c3ccc4c(c3)OCCO4)[nH]c3c2c(=O)[nH]c(=O)n3C)c1O	-5.3%	?
